Compounds without any hit were thinned out: in the full panel of roughly 83,000, 20% have a hit.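 The endpoint reported here, percent growth, reads 100 for growth as untreated, 0 for no net growth and -100 for all cells dead.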 Unmarked numbers belong to inactive results. Calls of active or inactive are those of the source. Rule for the calls: active = growth percent below 10; inactive = the rest.
Assays:
Assay in all cases: NCI-60 one-dose screen, 48 h (100 = growth as untreated, 0 = no growth, -100 = all killed)
Details in all cases: 10 µM unless noted
[1] = system: NCI-H23 lung
[2] = system: NCI-H226 lung
[3] = system: NCI-H322M lung
[4] = system: HOP-62 NSCLC
[5] = system: NCI-H460 lung
[6] = system: HOP-92 NSCLC
[7] = system: NCI-H522 lung
[8] = system: A549/ATCC NSCLC
[9] = system: 786-0 renal
[10] = system: COLO 205 colon

SMILES	growth [1]	growth [2]	growth [3]	growth [4]	growth [5]	growth [6]	growth [7]	growth [8]	growth [9]	growth [10]
C/C(=N\NC(=S)Nc1ccc(Br)cc1)c1cc2ccccc2oc1=O	34.1%	-17.8% (active)	37.4%	30.5%	3.8% (active)	29.1%	-14.4% (active)	27.3%	5.25% (active)	71.1%
COc1cc2c3c(n(CCCNC4CCCCC4)c(=O)c2cc1OC)-c1cc2c(cc1C3=O)OCO2	-51.7% (active)	82.5%	-80.3% (active)	-78.9% (active)	-80.1% (active)	91.5%	-60.5% (active)	-87.5% (active)	-82.8% (active)	-79.2% (active)
CCCCCCNC(=O)Oc1ccc(/C(=C(/C)c2ccc(OC)cc2)c2ccc(OCCN3CCCC3)cc2)cc1	78.8%	96.6%	86.2%	88.4%	55.3%	62.8%	92.2%	73.3%	40.9%	76.2%
CCN1C(=O)N(CC)C2SC(N/N=C/c3ccc(OC)cc3)=NC21 (stereo not given)	24.6%	51.2%	42.1%	48%	2.55% (active)	36.4%	17.1%	23.9%	19.6%	2.66% (active)
CC1OC(O[C@@H]2[C@H](O)C(CO)OC(O[C@H]3COC(O[C@H]4CC[C@]5(C)[C@H]6CC[C@]78OC[C@@]9(CCC(C)(C)C[C@H]97)[C@H](O)C[C@@]8(C)[C@]6(C)CC[C@H]5C4(C)C)[C@@H](OC4OC(CO)[C@@H](O)[C@@H](O)[C@@H]4O)[C@@H]3O)[C@H]2OC2OC[C@@H](O)[C@@H](O)[C@@H]2O)[C@@H](O)[C@@H](O)[C@H]1O (stereo not given in full)	-62.7% (active)	-40% (active)	-78.2% (active)	-81% (active)	-65.2% (active)	-39.3% (active)	-72.4% (active)	-67.7% (active)	-80.9% (active)	-74.5% (active)
CC(=O)c1sc(Nc2cccc(Nc3nc(C)c(C)s3)c2)nc1C	63.2%	65.4%	61.7%	77.8%	45.6%	63.6%	46.2%	65.8%	55.7%	77.7%
Cc1ccc(C2CC(c3ccc(Nc4nc(NCCO)nc(Nc5ccc(Cl)cc5)n4)cc3)=Nc3c(N)nc(N)nc3N2)cc1 (stereo not given)	-81.8% (active)	49.7%	-89.8% (active)	-86.4% (active)	-84.8% (active)	53.4%	-69.4% (active)	57.9%	-91.9% (active)	29.9%
NC(=O)c1c(NC(=O)c2cccc(C(F)(F)F)c2F)sc2c1CCC(=O)C2	4.57% (active)	24.8%	98.6%	58.4%	10.9%	13.8%	-11.4% (active)	64.8%	30.2%	-9.67% (active)
CC(=O)c1ccc(NC(=O)COc2ccc(C3SCC(=O)N3c3ccc(Br)cc3)cc2)cc1 (stereo not given)	95.1%	93%	99.1%	93.5%	108%	84.4%	84.8%	93.9%	104%	104%
COc1ccc([C@H]2[C@H](O)C(=O)N2c2cc(OC)c(OC)c(OC)c2)cc1O	31.2%	19.6%	51.4%	18.9%	2.08% (active)	-8.12% (active)	-38% (active)	19.8%	17.4%	-73% (active)
C=C(C)[C@@H]1CC[C@]2(COS(C)(=O)=O)CC[C@]3(C)[C@H](CC[C@@H]4[C@@]5(C)CCCNC(C)(C)[C@@H]5CC[C@]43C)[C@@H]12	82%	86.5%	94.7%	101%	13.5%	76.4%	85.4%	54.2%	91.5%	0.735% (active)
CCCCCCNC(=O)Oc1ccc(/C(=C(/C)c2ccc(Cl)cc2)c2ccc(OCCN3CCCC3)cc2)cc1	48.3%	83.1%	69.2%	65%	-57% (active)	26%	65.3%	53.4%	-28.8% (active)	-36.4% (active)
Oc1ccc(-c2nnc(SCc3ccc(O)c4ncccc34)o2)cc1	13.4%	8.78% (active)	19.8%	13.9%	2.22% (active)	-15.9% (active)	11.4%	15.2%	20.5%	46.2%
CCOC(=O)c1c(Nc2ccccc2)nn2c(-c3ccc(Br)cc3)ccnc12	64.9%	63.3%	79.1%	47.4%	33.9%	28.2%	80.9%	56.4%	54.3%	80.1%
COc1ccc(/C=N\NC(=O)c2ccc3nc(-c4ccc(Br)cc4)[nH]c3c2)cc1	24.5%	64.3%	66.2%	4.06% (active)	-47.7% (active)	-2.97% (active)	74.6%	23.8%	12.8%	18.4%
O=C(CSc1nnc(-c2ccc(Cl)cc2)n1-c1ccccc1)Nc1ccc(F)cc1	82.3%	96.1%	80.3%	75.2%	40.8%	99.2%	71.8%	57.3%	68.1%	96.6%
CN(c1ccc(Cl)cc1)S(=O)(=O)c1ccc(-c2cnc(C3CC3)o2)cc1	23.8%	14.5%	55%	45.6%	8.85% (active)	63.9%	30.8%	24.3%	31.9%	-7.11% (active)
COc1ccc(-c2nnc(/N=C3/C(=O)Nc4ccc(Br)cc43)o2)cc1	95.5%	101%	93.9%	106%	101%	97.1%	98.6%	104%	103%	105%
COCCOc1ccc(-c2csc(NC(=O)CN3CCN(CCO)CC3)n2)cc1NS(=O)(=O)c1cccc2c(N(C)C)cccc12	78%	70.9%	68.4%	81%	98.2%	13.3%	24.1%	92%	37.1%	69.8%
C=C(C)[C@@H]1CC[C@]2(C)[C@H](CC=C3[C@@H]4CC(C)(C)CC[C@]4(C(=O)NCC#CCN4CCN(C)CC4)CC[C@]32C)[C@@]1(C)CCC#N	79.4%	86.7%	85.8%	81.3%	10.7%	13%	78.3%	52.9%	52.3%	86.6%
Fc1ccccc1/C=C(/C1=NCCN1)n1cnc2ccccc21	96%	83.2%	90%	106%	104%	73.7%	94.3%	107%	99%	123%
COc1ccc2c(ccn2C(=O)N2c3ccccc3Sc3ccccc32)c1	40.3%	51.6%	52.6%	35.3%	14.2%	25.4%	-26.8% (active)	43.8%	50.1%	-33.3% (active)
CS(=O)c1nccc(-c2c(-c3ccc(F)c(OCc4ccccc4)c3)nc3sccn23)n1 (stereo not given)	88.2%	96.3%	73.1%	103%	19.1%	51.8%	31.6%	100%	99.1%	106%
